From PubChem BioAssay
Integrin act MD: activators of alpha7 integrin expression for muscular dystrophy | alpha7betagal myoblasts, beta-gal FDG fluorescence, 48 h | Potency, µM (doses to about 38.3 µM), hits mostly activators | 350,000 tested, 0.064% active; note: nearly all actives have a fitted effect of over 60% in size
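Alpha7betagal+/- myoblasts (passage 13) were plated 16-24 hr, then exposed to compounds (1:260 dilution of DMSO stock) for 48 hours at 37C. After MPER lysis, β-galactosidase reporter activity was read as FDG fluorescence (ex 480/em 540) after 30 minutes.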
PKM2 activator: activators of human pyruvate kinase M2 | purified PKM2, Kinase-Glo ATP luminescence, activation; response scale: 0% is enzyme alone, no compound | Potency, µM (doses to about 57.5 µM), most hits filed as activators | 260,000 tested, 0.34% active | AID 1631; note: nearly all actives have a fitted effect of over 55% in size
Target sequence (P14618 whole entry, looked up): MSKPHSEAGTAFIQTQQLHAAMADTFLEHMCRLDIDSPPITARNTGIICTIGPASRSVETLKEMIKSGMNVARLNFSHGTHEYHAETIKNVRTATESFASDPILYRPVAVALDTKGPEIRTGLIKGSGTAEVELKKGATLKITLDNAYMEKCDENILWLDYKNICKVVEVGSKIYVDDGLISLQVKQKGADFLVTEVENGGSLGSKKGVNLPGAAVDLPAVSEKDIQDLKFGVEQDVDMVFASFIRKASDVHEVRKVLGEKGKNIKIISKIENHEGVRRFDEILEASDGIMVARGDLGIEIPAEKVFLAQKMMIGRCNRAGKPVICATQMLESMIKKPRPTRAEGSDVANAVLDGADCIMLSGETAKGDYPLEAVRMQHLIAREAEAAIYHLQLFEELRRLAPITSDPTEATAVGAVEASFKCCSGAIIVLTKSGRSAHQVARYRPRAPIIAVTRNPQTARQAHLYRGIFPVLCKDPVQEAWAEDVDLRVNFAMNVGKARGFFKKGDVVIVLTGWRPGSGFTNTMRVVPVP
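Kinase-Glo luminescence reports ATP generated from ADP (0.1 mM) and PEP (0.5 mM) by purified hPK-M2 after 1 h at room temperature, pH 7.2 imidazole buffer; intermediate enzyme activity allows detecting inhibitors and activators.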
IL2 activator: activates IL-2 in a cell-based reporter assay | IL-2 activation reporter assay, cell-based qHTS; stimulated with anti-CD3/CD4/CD28 beads; in transgenic mouse T cells | activation, % (series mostly up to about 46 µM) | 360,000 tested, 0.065% active | AID 652025; in the data active = activation above about 50%; inconclusive = mostly about 30% to 49%
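Using fluorescent plate cytometry, EGFP and DsRed are detected in transgenic mouse T cells stimulated 18 h at 37 degrees C with antibody-coated beads after 60 min compound pretreatment.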
USP2a inh: inhibitors of human ubiquitin-specific protease USP2a. USP2 core, Ub-CHOP2 coupled fluorogenic reporter, 485/531. Potency, µM (titrated, usually from 38.3 µM), actives largely listed as inhibitors. 330,000 tested, 0.01% active. AID 463254
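USP2 core (10nM final) preincubated 30min RT with compound in 20mM Tris-HCl pH 8.0, 2mM CaCl2, 2mM beta-mercaptoethanol, 0.05% CHAPS; 25nM Ub-CHOP2 plus 25nM reporter substrate added, fluorescence (Ex485/Em531) read after 60min.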
ClpP mod: qHTS Assay for Activators of ClpP. ATP-dependent Clp protease proteolytic subunit (Bacillus subtilis (strain 168)), P80244. purified B. subtilis ClpP, FRET peptide cleavage, 20 min. Potency, µM (highest dose often 57.5 µM). 340,000 tested, 1.9% active. AID 651965, 2013; active = well fitted falling curve with a large enough effect; inconclusive = small, poorly fitted or top-dose-only effect; inactive = no such curve, though single readings can be large or run the other way; note: the source files actives as falling curves though it sought activators and does not explain the sign; nearly all actives have a fitted effect of over 65% in size
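ClpP 10 microg/mL final, pH 8 Tris/KCl buffer with BSA, glycerol, Tween-20; compound pinned in; FRET-FV substrate; RT 20 min; Ex320/Em430; ΔFRET vs ADEP 5.8 microM, DMSO, no enzyme.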
Pin1 inhibitor: inhibitors of human Pin1 | Q13526 | Pin1 FP peptide displacement, HiFluor488, 10 min | Potency, µM (doses to about 115 µM), hits mostly inhibitors | 390,000 tested, 0.009% active | AID 504891; active = well fitted inhibition curve with a large enough effect in the polarisation, with a control signal flat, not every such curve was filed as active; inconclusive = small, poorly fitted or top-dose-only effect, or effect the other way, or a change in a side signal; inactive = no such curve, though single readings can be large or run the other way; the % refers to the polarisation
Target sequence (Q13526 whole entry, looked up): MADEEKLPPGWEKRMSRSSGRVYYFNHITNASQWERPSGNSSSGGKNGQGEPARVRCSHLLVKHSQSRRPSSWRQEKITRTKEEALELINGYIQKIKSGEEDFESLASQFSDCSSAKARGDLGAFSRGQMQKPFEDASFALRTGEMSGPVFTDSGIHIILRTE
Hits are given with their value; - = inactive; ? = inconclusive; . = no result shown; ! = a repeat was not active; [ ] = remark or other dose. In the library only some 1.9% were active in any assay of this set; here they are far more common. Unless noted, calls come from the whole dose curve; as a rule, active = well fitted curve in the direction sought with a large enough effect; inconclusive = small, poorly fitted or top-dose-only effect, or another doubt; inactive = no such curve, though single readings can be large; an effect the other way counts as inactive or inconclusive.

SMILES	Integrin act MD	PKM2 activator	IL2 activator	USP2a inh	ClpP mod	Pin1 inhibitor
O=C(CNc1cccc2ccccc12)c1ccc([N+](=O)[O-])cc1	-	-	-	-	5.6µM	-
CCCN1CNc2c(c(=O)[nH]c(=S)n2CCc2ccsc2)C1	.	.	.	.	-	-
CCC(C)(C)NC(=O)C1CCN(c2nc(C)cc(C)n2)CC1	-	-	-	-	14.1µM	-
O=C(Nc1ncc2c(n1)-c1ccccc1CC2)c1ccc(Cl)cc1	-	-	-	-	28µM	-
Cc1ccc(-c2nnc(-c3ccc(NC(=O)c4ccco4)cc3)o2)cc1	-	-	-	-	31.6µM	-
CCn1cc2c(c1-c1cccc(C)c1)c(=O)n(C)c(=O)n2C	-	-	-	-	-	-
Cc1cc(N2CCN(Cc3cn(C)nc3-c3cccc(Cl)c3)CC2)cc(C)n1	-	-	-	-	.	-
O=C1CCC[C@@H]2CC(Nc3ccccc3)C[C@@H]3CCN1[C@H]23 (stereo not given in full)	.	.	.	.	-	.
CSc1ccc(/C=C2\C=Cc3ccc([N+](=O)[O-])cc32)cc1	.	.	.	.	-	.
CCNC(=S)N(CCc1ccccc1C)Cc1cc2cc(OC)c(OC)cc2[nH]c1=O	-	-	-	-	?	-
O=C(CC1SC(N2CCCCC2)=NC1=O)Nc1ccc(C(=O)NCc2ccccc2)cc1 (stereo not given)	-	.	-	-	-	-
Cc1ccc(-c2[nH]c3ccccc3c2SCCNC(=O)c2cc3ccccc3oc2=O)cc1	-	-	-	-	-	-
O=C1c2ccccc2C(=O)N1CSc1nnc(Nc2ccccc2F)s1	-	-	-	-	28.2µM	-
COc1cccc(C2C(C(=O)Nc3ccc(Cl)cc3)=C(C)Nc3c(C(=O)Nc4ccccc4)cnn32)c1OC (stereo not given)	.	.	.	.	28µM	-
c1ccc(-c2n[nH]c(-c3ccccn3)n2)nc1	-	-	-	-	25µM	-
COCCN(CCOC)c1nc(C)nc2c1nc(-c1ccccc1)n2CCN1CCCC1	.	-	.	.	.	.
Cc1cc(N2CCCCC2)n2ncc(-c3ccc(Cl)cc3)c2n1	-[7.66 µM]	-	-	-	31.6µM	-
CS(=O)(=O)c1cccc(C(=O)Nc2nnc(C3=COCCO3)o2)c1	-	.	-	-	10µM	-
Cc1cnc(-c2nnc(N(C)C(=O)C3CCCO3)s2)cn1 (stereo not given)	-	-	-	-	28µM	-
Cc1cnc2ccc3ccccc3c2c1C	.	.	.	.	-	.
O=C(c1cc2c(s1)-c1ccccc1OC2)N1CCc2ccccc2C1	-	-	-	-	-	-
Cc1cc(C)n2ncc(C(=O)NCc3ccccc3)c2n1	-	-	-	-	28µM	-
NC(=O)NOCc1ncc(C(F)(F)F)cc1Cl	-	-	-	-	28µM	-
Cn1c2cc(B(O)O)sc2c2cnn(Cc3ccc(F)cc3F)c(=O)c21	.	.	.	-	.	.
N#CCCn1cc(CNCc2cccnc2)c(-c2ccccc2)n1	.	.	.	.	?	-
SMILES	Integrin act MD	PKM2 activator	IL2 activator	USP2a inh	ClpP mod	Pin1 inhibitor
CC(=O)OCC(NC(=O)C(COCc1ccccc1)NC(=O)OC(C)(C)C)C1OC(n2ccc(=O)[nH]c2=O)C(OC(C)=O)C1OC(C)=O (stereo not given)	.	.	.	.	.	-
COc1ccc(C2C(C(C)=O)=C(C)Nc3ncnn32)cc1OC (stereo not given)	-	-	-	-	-	-
CC1(C)Cc2c(c(N3CCOCC3)nc3sc(C#N)c(N)c23)CS1	-	-	-	.	28µM	-
C/C(=N\Nc1ncc(Cl)cc1Cl)c1ccccn1	-	-	71	-	.	?
Cc1cccc(C)c1NS(=O)(=O)c1ccc(OCCNS(C)(=O)=O)cc1	-	-	-	-	.	-
Cc1cc(C(=O)CSc2nc3ccc(Cl)cc3[nH]2)c(C)n1C	-	16µM	-	-	-	-
Cc1sc2ccccc2[n+]1CCCC[n+]1c(C)sc2ccccc21	.	.	.	.	-	.
COc1cc2cc(CN(CCc3ccccc3C)C(=S)NCCCN(C)C)c(=O)[nH]c2cc1OC	-	-	-	-	14µM	-
COCCNC(=O)c1cc(-c2cccs2)on1	-	-	-	-	-	-
COC(=O)Nc1ccc(=O)n(Cc2c(Cl)cccc2Cl)c1	-	-	-	-	28.2µM	-
O=C(CC1CCCCC1)N1CCN(c2ccccn2)CC1	-	-	-	-	31.6µM	-
Cc1cc(-c2ccccc2)c2c3c(cn2n1)c(=O)n(C)c(=O)n3C	-	-	-	-	-	-
CC(=O)Nc1ccc(-c2cc3ccccc3o2)cc1	-	-	-	-	14.1µM	-
c1ccc2c(c1)OCC(c1nnc3sc(-c4ccc5c(c4)OCO5)nn13)O2 (stereo not given)	-	-	-	-	28µM	-
Cc1cccc(-n2c(=O)[nH]c3c(C(N)=O)nc(-c4ccccc4Cl)nc32)c1	-	-	-	-	-	-
COc1ccc(OC)c(CCNC(=O)c2c(C)nn(-c3ccc(F)cc3)c2-n2cccc2)c1	.	.	.	.	-	-
Nc1nc(=S)[nH]c(N)c1N	.	.	.	.	-	.
Cc1sc(N)nc1-c1cccc([N+](=O)[O-])c1	.	.	.	.	-	-
O=C(O)c1cc(N2N=C(C(F)(F)F)/C(=C/C=C/c3ccco3)C2=O)ccc1Cl	-	-	-	10µM	.	.
CCOC(=O)c1cnc2c(ccc3ccccc32)c1NCCN(C)C	-	-	-	-	-	-
COc1ccc(CNC(=O)c2cc3ccccn3n2)c(OC)c1	.	.	.	.	-	-
COc1cc2c(cc1NC(=O)c1ccc3c(c1)OCO3)oc1ccccc12	-	-	-	-	31.6µM	-
Cc1cc(NCc2ccccn2)nc2ccccc12	-	-	-	-	?	-
O=C(Nc1cc(C(F)(F)F)ccc1Cl)C(O)Cc1ccccc1 (stereo not given)	.	.	.	.	.	-
C=Cc1c(C)c2cc3[nH]c(cc4nc(cc5nc(cc1[nH]2)C(C)=C5CCC(=O)O)C(CCC(=O)O)=C4C)c(C)c3C=C	-	.	-	-	-	32µM
SMILES	Integrin act MD	PKM2 activator	IL2 activator	USP2a inh	ClpP mod	Pin1 inhibitor
Cc1ccccc1-c1nc(CNC(=O)NC2CCCCC2)c(C)o1	.	.	.	.	-	-
COc1ccc(CN(C(=O)c2ccco2)C2CCS(=O)(=O)C2)cc1 (stereo not given)	-	-	-	-	28µM	-
COc1ccc(CNc2nc(Cl)nc3nc[nH]c23)cc1	.	.	.	.	-	?
O=S(=O)(Nc1ccc(NS(=O)(=O)c2ccccc2)c2ccccc12)c1ccccc1	-	.	-	.	-	.
O=c1[nH][nH]c(=O)c2c(NS(=O)(=O)c3ccccc3)cccc12	-	11µM	-	-	.	-
C/C=C/C=C\C(=O)Nc1cccc(C2=NOC3(C2)C[C@H](C(N)=O)N(C(=O)CC#N)C3)c1 (stereo not given in full)	-	20µM	-	-	-	-
Cc1ccc(NC(=S)NNC(=O)c2ccco2)cc1	-	-	-	-	-	-
